Sampled rows, rich in hits. Any-hit rate of the full collection: about 6%.
D1 PAM – potentiators of human D1 dopamine receptor | P21728 | HEK293 TREx D1 cells, calcium flux, dopamine EC20 potentiation | potentiation, % at 10 µM | actives 0.036% (n = 360,000) | AID 504651; in the data active means potentiation above about 30%; further: 0% is about no effect
Target sequence (P21728 whole entry, looked up): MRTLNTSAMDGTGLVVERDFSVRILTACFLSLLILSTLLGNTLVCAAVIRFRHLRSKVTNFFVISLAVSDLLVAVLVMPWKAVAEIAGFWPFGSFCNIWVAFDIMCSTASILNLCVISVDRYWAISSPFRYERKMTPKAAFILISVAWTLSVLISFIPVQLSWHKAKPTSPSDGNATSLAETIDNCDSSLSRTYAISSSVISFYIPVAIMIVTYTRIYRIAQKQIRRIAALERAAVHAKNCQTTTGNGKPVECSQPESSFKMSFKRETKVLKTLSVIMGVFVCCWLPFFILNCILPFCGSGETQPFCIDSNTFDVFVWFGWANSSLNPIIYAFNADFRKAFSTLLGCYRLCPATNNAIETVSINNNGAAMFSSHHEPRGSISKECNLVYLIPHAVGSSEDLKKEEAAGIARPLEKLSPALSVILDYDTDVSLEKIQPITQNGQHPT
DRD3 agonist – D3 dopamine receptor (human) agonism; AID 652048; actives 0.58% (n = 410,000); max activation, %; D3R DiscoveRx beta-arrestin cells, luminescence, 90 min; P35462; in the data active means max activation above about 30%; further: 0% is about no effect
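Agonist-mode cell screen: cells plated at 1500/well and incubated overnight at 37 °C, then exposed to library compounds for 90 min at 37 °C. Detection reagent was added for 30–60 min at room temperature, and luminescence was read.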
D1 antag – antagonists of human D1 dopamine receptor | HEK293 TREx D1 cells, calcium flux, dopamine EC80; stronger effect = lower value | actives 3.2% (n = 360,000) | P21728 | activity change, negative = inhibition, % at 10 µM; in the data active means activity change below about -30%; further: on the % scale 0 is the no-effect control and ±100 the full control effect
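Compound effects on dopamine-evoked calcium signalling were measured in tetracycline-induced HEK293 Trex D1 cells. Dopamine at EC80 followed a 180 s compound pre-read, and fluorescence was tracked kinetically for 180 s more.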
D3 antag – antagonists of human D3 dopamine receptor | P35462 | actives 2.5% (n = 360,000) | max response, negative = inhibition, % | D3R cells, DiscoveRx beta-arrestin luminescence, antagonist mode; stronger effect = lower value | AID 652054; in the data active means max response below about -50%; inconclusive means no clear call, values can overlap the other calls; further: on the % scale 0 is the no-effect control and ±100 the full control effect
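Cells plated overnight at 1500 cells/well, then exposed to library compounds with dopamine controls for 90 minutes at 37 degrees C. DiscoveRx reagent added for 30–60 minutes at room temperature; luminescence read, quantitative HTS format.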
D1 ag – activates the human D1 dopamine receptor | P21728 | HEK293 T-REx D1 cells, calcium flux, agonist mode | activation, % at 2 µM | actives 1% (n = 360,000) | AID 504660; in the data active means activation above about 30%; further: 0% is about no effect
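Inducible HEK293 T-REx D1 cells, force-coupled to calcium signalling, were plated at 4000 cells/well with tetracycline and held overnight at 30 C. After no-wash calcium dye loading, compound-evoked calcium rise over 180 s flagged agonists.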
* marks the source's active call; other numbers are inactive results; u = inconclusive; x = not tested or not shown; ! = not confirmed by another sample.

SMILES	D1 PAM	DRD3 agonist	D1 antag	D3 antag	D1 ag
CN(C)CCN1CCN(C2CN(Cc3cn(Cc4cccc(C(F)(F)F)c4)nn3)S(=O)(=O)C2)CC1 (centres undefined)	x	-11	x	-72*	x
CCCCCCSc1cccc(-c2nc3ccccn3c2NCc2ccccc2)c1	x	96*!	x	178	x
C=C(C)c1cccc(C(C)(C)NC(=O)N2CCC(C)CC2)c1	-9	-1	-43*	-1	0
CCOC(=O)C1CCN(Cc2ccc(N(C)C)cc2)CC1	0	-8	6	-51*	2
CC1=NN(c2ccccc2)C(=O)C1	2	0	3	-12	4
CCOC(=O)c1cc(OC(=O)c2cccnc2)n(-c2ccccc2)n1	6	x	-39*	x	0
CCC(C)NCCCCOc1ccc(C)cc1[N+](=O)[O-] (centres undefined)	-6	-30	7	-93*	1
O=c1[nH]c(-c2ccccn2)nc2sc(-c3ccccc3)cc12	3	-11	-31*	u	7
CCOc1cccc(C2CC(=O)Nc3cc4c(cc32)OCCO4)c1 (centres undefined)	0	1	-32*	x	45*
COC(=O)c1ccccc1-c1ccc(/C=N/NC(=O)c2cc3ccccc3o2)o1	-4	-9	20	-10	0
O=C1c2ccccc2C(O)(Cc2ccccc2)N1CCCN1CCOCC1 (centres undefined)	-2	-10	-77*	-13	2
O=C(Nc1ccc(F)cc1F)c1c(C(F)(F)F)ccnc1Oc1ccccc1	-5	7	-15	9	0
CCCC1S/C(=N/N=C/c2ccco2)NC1=O (centres undefined)	1	-7	7	9	3
CCOC(=O)c1oc2ccccc2c1NC(=O)COC	0	-7	-3	-52*	-2
O=C(Nc1cc(Cl)ccc1Cl)C1CC(=O)N(c2ccc(Br)cc2)C1 (centres undefined)	3	-11	-14	-55*	1
C=CCc1ccc(OCC(O)CN2CCC(Cc3ccccc3)CC2)c(OC)c1 (centres undefined)	-8	-17	-11	-24	14
COc1ccc(-c2csc(NC(=O)c3cccc(S(=O)(=O)N4CCN(C)CC4)c3)n2)cc1	-9	-2	-48*	-51*	19
C=CCS(=O)(=O)N1CCCC(C(=O)c2cccc(Cl)c2)C1 (centres undefined)	-2	-6	-23	-18	1
COc1cc2sc3ccc(C#Cc4ccccn4)cc3c(=O)c2cc1OC	x	8	x	6	x
CC(C)CN1CCC(Oc2cccc(C(=O)NCCc3ccccc3)c2)CC1	-3	-22	-38*	4	6
CC1S/C(=N/N=C/c2ccco2)N(Cc2ccccc2)C1=O (centres undefined)	-7	-1	-40*	-2	5
CC1CCN(C(=O)CCCN2C(=O)c3cccnc3Oc3ccc(Cl)cc32)CC1	-5	-16	2	-65*	14
S=C1NCN(CCc2ccccc2)CN1Cc1ccccc1	-5	4	1	0	53*
Cc1cccc(CCn2c(=O)c3ccccc3n(Cc3ccccc3C)c2=O)c1	-2	0	3	x	1
COc1ccc(NS(=O)(=O)c2cccc(C(=O)N3CCN(Cc4ccc5c(c4)OCO5)CC3)c2)cc1	-9	-11	-61*	7	6
SMILES	D1 PAM	DRD3 agonist	D1 antag	D3 antag	D1 ag
CC(CNC(=O)CN1C(=O)COc2ccc(S(=O)(=O)N3CCCCCC3)cc21)c1ccccc1 (centres undefined)	-6	-13	-8	x	2
COc1ccc(NC(=S)NC2CCN(Cc3ccccc3)CC2)cc1OC	-7	-13	-21	-10	2
CN1CCN(S(=O)(=O)c2ccc(NC(=O)COc3ccccc3Cl)cc2)CC1	-9	-7	-53*	4	8
Cc1ccc(C(=O)c2cn(CC(=O)NCc3ccccc3Cl)c3nc(C)ccc3c2=O)cc1	-8	5	-10	x	2
COc1cccc(CNC(=O)CCc2c(C)nc3c(c(C)nn3-c3ccc(C)c(C)c3)c2C)c1	1	14	-6	x	-1
Cc1ccccc1NC(=O)NCCCN1CCN(c2ccccc2)CC1	-9	50*	-25	u	2

Screening data (PubChem BioAssay)
